In PubChem BioAssay AID624093 (National Center for Advancing Translational Sciences (NCATS), 2012):
Results filed as inconclusive are left out. A number with no mark means an inactive call. Active and inactive are the calls of the source. The call rests on the fitted dose curve; in most records, active means well fitted inhibition curve with a large enough effect; inconclusive means small, poorly fitted or top-dose-only effect; inactive means flat fitted curve, though single readings scatter.

Each compound was assayed against Dual specificity tyrosine-phosphorylation-regulated kinase 1A (Homo sapiens) (UniProt Q13627) (assay: Confirmation Assay for Inhibitors of Dyrk1a (Kinase-Glo Assay): KU probe). Settings: Kinase-Glo ATP luminescence; series mostly up to 76.9 µM; activity, negative = inhibition: at the top concentration.
From the text: NIH Molecular Libraries Probe Production Centers Network [MLPCN] NIH Chemical Genomics Center [NCGC] MLSCN Grant: 1R03MH084827-01 PI Name: Tom Misteli NCGC Assay Overview: The CMGC group of protein kinases which includes CDK-like kinases (Clk) and Dyks are essential kinases found in all eukaryotes. Clks have been implicated to play a role in the regulation of alternative splicing; while Dyrks, in particular over expression of Dyrk1A, has been linked to diseases as Down syndrome (DS; OMIM 190685) and Alzheimer disease (AD; OMIM 104300). Among the members of the CMGC group, the Clks and the Dyrks are very closely related therefore to determine validity and selectivity of an active compound observed in the CLK4 qHTS screen (AID:1770), a bioluminescent counter-screen against Dyrk1A was developed. In addition, potent and selective compounds against Dyrk1A were identified to further assess the role of this enzyme in DS and AD. Dyrk1A (Invitrogen, cat # PV3785) was assayed using ATP and DYRKtide (AnaSpec, cat# 62698) as substrates. Promega Kinase-Glo (cat# V6712) technology was used to detect the residual ATP following kinetic reaction. The Kinase-Glo Plus contains Ultra-Glo [5] luciferase and D-luciferin which generates a bioluminescence signal from the remaining ATP. No enzyme and harmine (Sigma, cat # 286044-1G), a compound shown to inhibit Dyrks were used as a positive control; while DMSO treatment was used as a negative control.
NCGC Assay Protocol Summary: Two uL/well of substrate solution (8uM Dyrktide, 2uM ATP, 25mM Tris-HCl pH 7.5, 10mM MgCl2 , 0.5mM EGTA, 5mM cystein, 0.01% Triton X-100 final concentration) was dispensed into 1536-well assay plates (Greiner, solid white, medium-binding plates) with Aurora Discovery BioRAPTR Flying Reagent Dispenser (FRD, Beckton-Dickenson). Compound solution (23 nL) was transferred to the assay plate using Kalypsys pin tool equipped with a 1536-pin tool. One uL/well enzyme solution (5nM Dyrk1A, 25mM Tris-HCl pH7.5, 10mM MgCl2, 0.5mM EGTA, 5mM cystein, 0.01% Triton X-100 final concentration) was then added using FRD yielding a total kinase reaction volume of 3uL/well. After 2 hours of room temperature incubation, 3uL Kinase-Glo detection reagent was added for a final assay volume of 6uL/well. The plates were spun for 30 seconds (1000 rpm) and incubated at ambient temperature for 2 minutes followed by a luminescence read using Perkin Elmer ViewLux plate reader at 3 seconds exposure time and 2x binning.

Row | Compound | Potency | activity, negative = inhibition
1 | Cc1c(-c2ccnc(NCc3ccc(Cl)cc3)n2)sc(=O)n1C | 164 nM (active) | 
2 | c1cc(-c2ccc3c(c2)OCO3)nc(Nc2ccc3c(c2)OCO3)n1 | 130 nM (active) | 
3 | c1nc(NCC2CCCCO2)c2cc(-c3ccc4c(c3)OCO4)ccc2n1 (stereo not given) | 65.4 nM (active) | 
4 | c1cc(-c2ccoc2)nc(-c2ccoc2)n1 | 20700 nM (active) | 
5 | Brc1cc(Br)cc(CNc2ccnc(-c3ccc4c(c3)OCO4)n2)c1 |  | -18.5%
6 | COc1ccc(-c2nccc(NCc3ccc(Cl)c(Cl)c3)n2)cc1 |  | -9.84%
7 | COc1ccc(-c2ncccn2)cc1 |  | -16.1%
8 | c1coc(CNc2ncnc3ccc(-c4ccc5c(c4)OCO5)cc23)c1 | 104 nM (active) | 
9 | O=C(O)c1ccc(-c2ccc3ncnc(N4CCOCC4)c3c2)o1 | 26000 nM (active) | 
10 | CN(CC1CCCCC1)c1ncnc2ccc(-c3ccc4c(c3)OCO4)cc12 | 1160 nM (active) | 
11 | CN(C)c1ccc(-c2nccc(NCc3ccccc3)n2)cc1 |  | -4.92%
12 | O=C(O)c1ccc(-c2ccc3ncnc(NCc4nccs4)c3c2)o1 | 8230 nM (active) | 
13 | Cc1ccc(CNc2ccnc(-c3ccc(N(C)C)cc3)n2)cc1 |  | 1.98%
14 | c1cc(-c2ccoc2)nc(-c2ccc3c(c2)OCO3)n1 | 29200 nM (active) | 
15 | CC(=O)c1ccc(-c2ccc3ncnc(NCc4ccc(C)o4)c3c2)o1 | 1640 nM (active) | 
16 | c1cnc(-c2ccc3c(c2)OCO3)nc1 |  | -7.86%
17 | c1cncc(CNc2ccnc(-c3cccc4ccccc34)n2)c1 | 41200 nM (active) | 
18 | COc1ccc(-c2ccnc(NCc3ccc(Cl)c(Cl)c3)n2)cc1 | 733 nM (active) | 
19 | Cc1c(-c2ccnc(NCc3cccnc3)n2)sc(=O)n1C | 146 nM (active) | 
20 | COc1ccc(CNc2ccnc(-c3ccc(N(C)C)cc3)n2)cc1 |  | -1.18%

Row | Compound | Potency | activity, negative = inhibition
21 | Clc1ccc(CNc2nccc(-c3ccc4c(c3)OCO4)n2)cc1Cl | 164 nM (active) | 
22 | c1coc(-c2ccnc(-c3ccc4c(c3)OCO4)n2)c1 | 20700 nM (active) | 
23 | CCNC(=O)c1ccc(-c2ccc3ncnc(NCC4CCCO4)c3c2)o1 (stereo not given) | 2600 nM (active) | 
24 | O=c1cnc2cnc(Nc3ccccc3)nc2n1CCc1ccccc1 | 292 nM (active) | 
25 | c1cncc(CNc2cc(-c3ccc4c(c3)OCO4)ncn2)c1 | 16400 nM (active) | 
26 | Cc1noc(C)c1-c1nccc(NCc2ccc(Cl)c(Cl)c2)n1 |  | -4.65%
27 | Cc1ccc(CNc2ccnc(-c3c(C)noc3C)n2)cc1 |  | -9.63%
28 | c1nc(NC[C@@H]2CCCO2)c2cc(-c3ccc4c(c3)OCO4)ccc2n1 | 130 nM (active) | 
29 | COc1ccc(-c2nccc(NCc3ccc(Cl)cc3)n2)cc1 |  | -9.84%
30 | COc1ccc(-c2nccc(NCc3ccc(C)cc3)n2)cc1 |  | -10.8%
31 | c1cncc(CNc2ccnc(-c3ccc4cn[nH]c4c3)n2)c1 | 2070 nM (active) | 
32 | Cc1noc(C)c1-c1nccc(NCc2ccc(Cl)cc2)n1 |  | -5.84%
33 | Clc1ccc(CNc2nccc(-c3ccc4cn[nH]c4c3)n2)cc1Cl | 412 nM (active) | 
34 | CC(C)(C)CNc1ncnc2ccc(-c3ccc4c(c3)OCO4)cc12 | 11.6 nM (active) | 
35 | Cc1noc(C)c1-c1ncccn1 |  | -1.99%
36 | CCCN(C)c1ncnc2ccc(-c3ccc4c(c3)OCO4)cc12 | 260 nM (active) | 
37 | Clc1ccc(CNc2ncncc2-c2ccc3c(c2)OCO3)cc1Cl | 4120 nM (active) | 
38 | Clc1ccc(CNc2ccnc(-c3ccc4[nH]ncc4c3)n2)cc1Cl | 4630 nM (active) | 
39 | c1nc(NCC2CCCCC2)c2cc(-c3ccc4c(c3)OCO4)ccc2n1 | 116 nM (active) | 
40 | Clc1cc(Cl)cc(CNc2ccnc(-c3ccc4c(c3)OCO4)n2)c1 |  | -17.3%
